The values below come from PubChem BioAssay (EPA / NIEHS).

Activity calls are given as the source filed them. The calls were made as follows: active = hit-call score of the fitted dose curve at least 0.9, where 1 is the maximum; inactive = score below 0.9.

Usually AC50 stands for the concentration at which the activity in the assay is half-maximal.

Read-out in this test: Insulin Like Growth Factor 1 (IGF1), IGF1 (gene 3479)
In words: LTEA_HepaRG_IGF1: Life Technologies and Expression Analysis (LTEA) Assay for Insulin Like Growth Factor 1 (IGF1) using HepaRG (AID 2283506). Conditions: mRNA level, 48 h; actives raise or lower the signal. The protocol:
LTEA_HepaRG is a cell based, multiplexed-readout assay that uses HepaRG, a human liver cell line, with measurements taken at 48 hours after chemical dosing on a 96-well plate.LTEA_HepaRG_IGF1 is one of 102 assay component(s) measured in the LTEA HepaRG cell culture assay. It is a marker of Cell proliferation, survival, death.Data from the assay component LTEA_HepaRG_IGF1 was analyzed into 1 endpoint. This assay endpoint, LTEA_HepaRG_IGF1, was analyzed with bidirectional fitting relative to DMSO as the negative control and baseline of activity. Using a type of inducible reporter, measures of mRNA induction for gain or loss-of-signal activity can be used to understand regulation of transcription factor activity. To generalize the intended target to other relatable targets, this assay endpoint is annotated to the growth factor intended target family, where the subfamily is insulin-like.
A total of 1060 chemcials from the ToxCast library were tested in eight-point concentration-response experiments. Cell culture and cytotoxicity assays were conducted at Thermo Fisher Scientific's Custom Services facility (Madison, WI). A single lot of human HepaRG cells (Thermo Fisher Scientific, Frederick, MD) was used for the cell culture experiments. 96-well format collagen type I coated plates of human HepaRG cells were prepared using established methods. Briefly, cryopreserved HepaRG cells were thawed, plated at a density of approximately 100,000 cells/well in HepaRG Thaw, Plate, and General Purpose media (HPRG770, Thermo Fisher Scientific), and incubated for 48 hours. 0.5% DMSO was selected as vehicle control to balance the requisite need of DMSO in HepaRG cultures to maintain differentiation (for example, baseline metabolism, proportions of hepatocytes vs. cholangiocytes), while enabling further hepatic receptor pathway activation (for example, PXR and CAR) in response to chemical exposure. 48 hours after plating, the culture medium was replaced with HepaRG Serum-Free Incudtion Media. Cells were exposed to each test chemical in duplicate and maintained in CO2 incubators for another 48 hours. Chemical plates were thawed to room temperature and 200x concentrations of treatment groups were prepared. 8-point conentration-reponse curves were made with the highest exposure at 100 uM, followed by half-log dilutions, all in 0.5% DMSO. Each test plate contained variouse controls, induction positive controls (1mM phenobarbital), cytotoxicity positive controls ([…] aflatoxin B1), vehicle controls (0.5% DMSO), and total lysis controls (0.5% DMSO). Cell morphology images were taken using an Essen IncuCyte FLR automated microscope, with six 96-well plates imaged in about 24 minutes. Images were captured and exported and JPEG files. Spent culture media was transfered to black-well plates for the LDH assay, and remaining media was sorted at -80 C for later use. Cells were treated with RLT buffer and frozen until shipped for gene expression analysis. Total RNA was isolated from the cell suspension in 75 uL of Buffer RLT (Qiagen, Germantown, MD 20874) by Quintiles/Expression Analysis (Durham, NC) using a custom isolation procedure. Total RNA from each plate well was transferred to a preamplification plate. Fluidigm's 96.96 Dynamic ArrayTM (Fluidigm, Amsterdam, the Netherlands) technology was used for gene expression analyses by quantitative reverse transcription polymerase chain reaction (qRT-PCR, performed by Quintiles/Expression Analysis, Durham, NC)89. Standard TaqManTM Assays (Applied Biosystems/ThermoFisher Scientific, Foster City, CA) were used to assess the expression of 93 genes selected based on their selectivity and sensitivity to important hepatic receptors known to be modulated by environmental chemicals; importance in human hepatocyte functionality; and hepatotoxicity. […]
With `Cc1ccc(C(C)(C)C)c(O)c1`, the outcome was inactive.

Regarding `NC1CCCCC1`, the call was inactive.

On to `CCCCCCCCCC[N+](C)(C)[O-]`, for which the compound was called inactive.

For the compound `CCCCCCCCCCCCCCOS(=O)(=O)O`, the AC50 was 24.6 µM (active).

Regarding `CCCC(=O)O`, the result was inactive.

For `COC(=O)[C@H]1[C@H]2C[C@@H]3c4[nH]c5cc(OC)ccc5c4CCN3C[C@H]2C[C@@H](OC(=O)c2cc(OC)c(OC)c(OC)c2)[C@@H]1OC`, the AC50 is 54.4 µM (active).

Take `O=C1O[C@H]([C@H](O)CO)C(O)=C1O`: the outcome was inactive.

Consider `Cn1cnc2c1c(=O)[nH]c(=O)n2C`, for which the call was inactive.

On to `CC(=O)CC(c1ccccc1)c1c(O)c2ccccc2oc1=O` (stereo not given), for which the result was inactive.

As for `O=C1CCCCC1`, the result was inactive.

As for `N[C@@H](Cc1c[nH]c2ccccc12)C(=O)O`, the compound was classed as inactive.

For `O=C1NC(=O)C(c2ccccc2)(c2ccccc2)N1`, the call was inactive.

Take `CC(C)COC(=O)CCCCC(=O)OCC(C)C`: the compound was classed as inactive.

As for `Cc1cc(SC2=C(O)C[C@@](CCc3ccc(N)cc3)(C(C)C)OC2=O)c(C(C)(C)C)cc1CO`, the AC50 was 4.02 µM (active).

Turning to `CO[C@@H]1COCC[C@@H]1N[C@@H]1CC[C@@](C(=O)N2CCc3ncc(C(F)(F)F)cc3C2)(C(C)C)C1`, the outcome was inactive.

Take `O=C1c2c(O)cccc2Cc2cccc(O)c21`: the call was inactive.

For the compound `COC(=O)CCCC(=O)OC`, the compound was classed as inactive.

Turning to `CN(C)C(=O)NC1(c2ccccc2)CCN(CCC[C@]2(c3ccc(Cl)c(Cl)c3)CCCN(C(=O)c3ccccc3)C2)CC1`, the AC50 was 16.4 µM (active).

With `O=C(O)c1[nH]n(-c2ccc(S(=O)(=O)O)cc2)c(=O)c1N=Nc1ccc(S(=O)(=O)O)cc1`, the compound was classed as inactive.

With `CCCCCCC(CCCCCCCCCCC(=O)OCC(COC(C)=O)OC(C)=O)OC(C)=O` (stereo not given), the compound was called inactive.

As to `CCCCc1nc2cccnc2n1Cc1ccc(-c2ccccc2-c2nnn[nH]2)cc1`, the AC50 is 50 µM (active).

As for `CC(N)=O`, the result was inactive.

For the compound `Cc1cc(Cc2ccc(N)c(C)c2)ccc1N`, the result was inactive.

Regarding `CSc1ccc(Oc2ccc(S(N)(=O)=O)cc2CN(C)C)cc1C`, the result was inactive.

`CC(COCC(C)OC(=O)c1ccccc1)OC(=O)c1ccccc1` (stereo not given): the call was inactive.

As for `CC(C)(O)c1ccc(CNC(=O)c2cccnc2Oc2ccc(F)cc2)cc1`, the AC50 is 50 µM (active).

Regarding `CN(C)CCCN(C)CCCN(C)C`, the outcome was inactive.

For `CCc1cc(C2=C(C(=O)O)N(c3ccccc3C(F)(F)F)S(=O)(=O)c3ccccc32)cc2c1OCO2`, the compound was classed as inactive.

In the case of `OCC(O)CO`, the compound was classed as inactive.

As to `CC(=O)[C@@]1(O)CC[C@H]2[C@@H]3CCC4=CC(=O)CC[C@]4(C)[C@H]3CC[C@@]21C`, the outcome was inactive.

In the case of `COc1ccc(C(=O)Nc2nc3ccccc3c(NCc3ccccc3)c2C#N)cc1`, the AC50 is 13.4 µM (active).

`CC(=O)OCC(COC(C)=O)OC(C)=O`: the outcome was inactive.

On to `CS(=O)(=O)c1ccc([C@@H](C[C@H]2CCC(=O)C2)C(=O)Nc2cnccn2)cc1Cl`, for which the AC50 was 1.24 µM (active).

In the case of `Cc1occc(=O)c1O`, the outcome was inactive.

`S=c1[nH]c2ccccc2s1`: the result was inactive.

`O=[Si]=O`: the result was inactive.

In the case of `Cc1c(C)c2c(c(C)c1O)CCC(C)(COc1ccc(CC3SC(=O)NC3=O)cc1)O2` (stereo not given), the AC50 was 68.5 µM (active).

Turning to `C/C=C/C=C/C(=O)O`, the compound was classed as inactive.

Turning to `O=C1OC(c2ccc(O)cc2)(c2ccc(O)cc2)c2ccccc21`, the result was inactive.

For `O=Cc1ccccc1C=O`, the outcome was inactive.
